D3 ag = agonists of human D3 dopamine receptor; P35462; max activation, %; D3R DiscoveRx beta-arrestin cells, luminescence, 90 min; actives 0.58% (n = 410,000); in the data active means max activation above about 30%; further: 0% is about no effect
Target sequence (P35462 whole entry, looked up): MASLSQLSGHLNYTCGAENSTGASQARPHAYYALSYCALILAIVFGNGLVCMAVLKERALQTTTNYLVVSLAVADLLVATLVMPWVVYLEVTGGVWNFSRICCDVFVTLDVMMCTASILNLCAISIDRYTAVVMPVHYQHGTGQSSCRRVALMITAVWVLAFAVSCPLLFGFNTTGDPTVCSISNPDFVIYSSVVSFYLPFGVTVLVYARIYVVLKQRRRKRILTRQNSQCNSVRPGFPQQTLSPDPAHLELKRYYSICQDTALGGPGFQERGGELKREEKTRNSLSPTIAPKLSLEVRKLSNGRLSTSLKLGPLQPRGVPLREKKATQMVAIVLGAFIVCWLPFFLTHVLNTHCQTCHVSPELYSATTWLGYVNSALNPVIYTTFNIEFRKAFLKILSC
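Agonist mode: compounds and dopamine controls were applied to plated cells for 90 min at 37 degrees C after an overnight attachment at 1500 cells/well. Luminescent read-out followed 30 - 60 minutes at room temperature with DiscoveRx detection reagent.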
DRD3 antagonist = antagonists of human D3 dopamine receptor; P35462; D3R cells, DiscoveRx beta-arrestin luminescence, antagonist mode; stronger effect = lower value; max response, negative = inhibition, %; actives 2.5% (n = 360,000); AID 652054; in the data active means max response below about -50%; inconclusive means no clear call, values can overlap the other calls; further: on the % scale 0 is the no-effect control and ±100 the full control effect
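Cells expressing the human receptor were seeded at 1500 cells/well, incubated overnight at 37 degrees C in 5% CO2, then exposed to library compounds with dopamine controls for 90 minutes at 37 degrees C before luminescent detection.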
TDP1 cell noCPT = qHTS for Inhibitors of human tyrosyl-DNA phosphodiesterase 1 (TDP1): qHTS in cells in absence of CPT; actives 15% (n = 420,000); DT40 Tdp1-/- hTDP1 cells, no CPT, ATP luminescence, 48 h; AID 686978, 2013; Potency, µM (series often up to 46.2 µM), for the others: at the highest dose activity change, negative = growth inhibition, usual class: inhibitors; further: potency means the concentration at half of the fitted maximal effect; on the % scale 0 is the no-effect control and ±100 the full control effect; nearly all actives have a fitted effect of over 55% in size
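Growth kinetics read by CellTiter-Glo luminescence after ≥48 hr at 37 °C. Cells: DT40 Tdp1-/- stably carrying human TDP1, 400 per well, compound exposure in the absence of CPT (DMSO vehicle).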
DT40 TDP1 CPT = growth inhibition of DT40 Tdp1-/-;hTDP1 cells with camptothecin (screen for TDP1 inhibitors); actives 12% (n = 420,000); Potency, µM (top dose mostly 46.2 µM), for inactives: top-dose activity change, negative = growth inhibition, hits mostly inhibitors; chicken DT40 Tdp1-/-;hTDP1 cells + 20 nM CPT, ATP luminescence, 48 h; AID 686979; further: potency means the concentration at half of the fitted maximal effect; on the % scale 0 is the no-effect control and ±100 the full control effect; nearly all actives have a fitted effect of over 55% in size
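Chicken DT40 Tdp1-/- cells complemented with human TDP1, 400 cells/well, exposed to compounds plus 20 nM camptothecin for at least 48 h at 37 C; viability read as ATP content by CellTiter-Glo luminescence.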
IL1B secr inh = inflammasome signaling inhibition, IL-1 beta readout; activity change, % at 57.5 µM; actives 4.7% (n = 360,000); THP-1 LPS/ATP IL-1B secretion, AlphaLISA, 16 h; stronger effect = lower value; in the data active means activity change below about -50%; inconclusive means mostly about -30% to -49%; further: on the % scale 0 is the no-effect control and ±100 the full control effect
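Secreted IL-1B measured by AlphaLISA bead assay after 16 h compound exposure of THP-1 cells; compounds (final up to 57.5 uM) added 1 h before LPS (250 ng/mL) and ATP (1.25 mM) stimulation; lower signal means less secretion.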
ClpP mod = qHTS Assay for Activators of ClpP | purified B. subtilis ClpP, FRET peptide cleavage, 20 min | AID 651965, 2013 | ATP-dependent Clp protease proteolytic subunit (Bacillus subtilis (strain 168)), P80244 | actives 1.9% (n = 340,000) | Potency, µM (titrated, usually from 57.5 µM), inactives show at the highest dose activity change, negative = active; active means well fitted falling curve with a large enough effect; inconclusive means small, poorly fitted or top-dose-only effect; inactive means no such curve, though single readings can be large or run the other way; further: potency means the concentration at half of the fitted maximal effect; the source files actives as falling curves though it sought activators and does not explain the sign; nearly all actives have a fitted effect of over 65% in size
Target sequence (P80244 whole entry, looked up): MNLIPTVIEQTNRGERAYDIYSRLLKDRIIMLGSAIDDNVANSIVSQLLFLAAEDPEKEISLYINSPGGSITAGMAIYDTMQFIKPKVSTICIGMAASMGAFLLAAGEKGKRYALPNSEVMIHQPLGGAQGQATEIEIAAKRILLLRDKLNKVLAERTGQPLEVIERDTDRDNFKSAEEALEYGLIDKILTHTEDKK
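Buffer: 100 mM Tris/HCl pH8, 100 mM KCl, 0.05% low protease BSA, 2.5% glycerol, 0.01% Tween-20. ClpP 10 microg/mL final; 20 min RT; delta FRET normalized to ADEP and DMSO controls.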
The depositor's hits bear a star; i = inactive; ? = inconclusive; . = no result shown; [ ] = remark or other dose. An excerpt weighted towards active compounds, which were near 21% of everything screened. Unless noted, the call rests on the fitted dose curve; in most records, active means well fitted inhibition curve with a large enough effect; inconclusive means small, poorly fitted or top-dose-only effect; inactive means flat fitted curve, though single readings scatter.

SMILES | D3 ag | DRD3 antagonist | TDP1 cell noCPT | DT40 TDP1 CPT | IL1B secr inh | ClpP mod
CCOC(=O)CC(=O)CSc1nc2c(c(C)c1C#N)CCC2 | 0 | 11 | 7.3µM* | 15µM* | 11 | 278%
COc1ccc(NC(=O)C(=O)NCCN2CCN(C(=O)c3cccc(Br)c3)CC2)cc1 | -10 | -20 | ? | -26% | -10 | 1%
Cc1ccc(C(=O)N/N=C/c2ccc(-c3cccc(C(F)(F)F)c3)o2)cn1 | -8 | 1 | 2.6µM* | 2.9µM* | 3 | 0%
CN(CC(=O)Nc1ccc(F)cc1)C(=O)COc1ccc(C(=O)c2ccccc2)cc1 | -9 | -8 | 21µM* | ? | -18 | -1%
C[C@H](NC(=O)N1CCn2c1nc1ccccc12)C(=O)NCc1ccc(F)cc1 | 1 | 6 | -5% | -9% | 0 | 1%
CC(NC(=O)COC(=O)CNC(=O)C1CCCCC1)c1ccccc1 (configuration not stated) | 4 | -5 | 4% | 11% | -6 | -1%
NC(=O)c1cnn2c(C(F)(F)F)cc(-c3ccccc3)nc12 | -8 | -16 | ? | ? | -9 | -7%
CCOC(=O)c1oc2ccc(S(=O)(=O)n3nc(-c4ccc(OC)cc4)cc3N)cc2c1C | 18 | 22 | 2.9µM* | 2.9µM* | 18 | 0%
O=S(=O)(c1ccccc1)c1nc(-c2ccco2)oc1NCCCN1CCOCC1 | -9 | -18 | -17% | 17% | 0 | 0%
CCOC(=O)Nc1ccc2c(c1)Nc1ccccc1S2 | 12 | 27 | 21µM* | 23µM* | -66* | 0%
Cc1cccc(OCC(=O)Nc2ccc(N3CCN(C(=O)c4ccccc4)CC3)cc2)c1C | 9 | 9 | ? | ? | i | 1%
CN1c2ccc(Cl)cc2-c2nc(SCC(=O)NCc3ccccc3)ncc2S1(=O)=O | -14 | . | ? | ? | . | -25%
Cc1ccc(O)c(C(=O)/C=C/c2ccc3c(c2)OCCO3)c1 | 0 | -11 | 16µM* | 16µM* | -52* | 1%
CC(=O)Nc1ccc(S(=O)(=O)NNc2cccc(C)c2)cc1 | 11 | 1 | ? | 23µM* | 12 | .
CC(=O)Nc1ccc(NC(=O)COC(=O)c2ccc([N+](=O)[O-])o2)cc1 | 0 | 5 | ? | -24% | 38 | .
COc1ccc(N2CCN(C(=O)C3CCN(S(=O)(=O)c4cccs4)CC3)CC2)cc1 | -7 | -2 | 23µM* | ? | 5 | -1%
Cn1c(CCNC(=O)c2ccc(Cl)c(Cl)c2)nnc1SCc1ccc(Cl)c(Cl)c1 | 0 | -53* | ? | ? | 20 | 2%
CCc1nc2c(OCc3ccc(C(F)(F)F)cc3)cccn2c1N(C)C(=O)C1CC1 | 1 | 15 | 23µM* | 23µM* | -25 | 1%
O=c1[nH]c(=O)n([C@H]2C[C@H](O)[C@@H](CO)O2)cc1F | 0 | -8 | 0.037µM* | 3.3µM* | 41 | 1%
CCC1=NN(C(=O)C(=O)Nc2ccccc2OC)C(O)(C(F)(F)F)C1 (configuration not stated) | -21 | 21 | ? | -7% | 45 | 2%
Cc1cc(N/N=C/c2ccc(O)cc2O)nc(-c2ccccc2O)n1 | 16 | 54 | ? | ? | -77* | -10%
CCCCNC(=O)CCC1N=C2c3ccccc3N=C(SCC(=O)NCCc3ccc(OC)c(OC)c3)N2C1=O (configuration not stated) | -3 | . | 0% | 6% | . | -17%
COc1cc(CNc2ncc(-c3ccc(Br)cc3)n2C)cc(OC)c1OC | -26 | ? | ? | 10µM* | -6 | 1%
N#Cc1nc(-c2ccco2)oc1NCCCN1CCOCC1 | 1 | 8 | 4% | 11% | 8 | 3.5µM*
Cc1ccc(NC(=O)c2cc3c(-c4ccccc4)nn(-c4ccccc4)c3s2)cc1 | 5 | . | . | . | . | 18µM*
SMILES | D3 ag | DRD3 antagonist | TDP1 cell noCPT | DT40 TDP1 CPT | IL1B secr inh | ClpP mod
Nc1ncnc2nn(C3OC(CO)C(O)C3O)nc12 (configuration not stated) | 5 | 26 | 1.8µM* | 4.1µM* | 53 | -25%
O=C(NCCO)/C(=C\c1ccc([N+](=O)[O-])o1)NC(=O)c1ccccc1 | 1 | -8 | 29µM* | ? | 20 | .
CC1CCN(C(=O)c2[nH]cnc2C(=O)Nc2ccccc2F)CC1 | -3 | -14 | -13% | -10% | ? | -2%
O=C(CCCn1c(=O)[nH]c2ccsc2c1=O)N1CCCCC1 | -3 | 16 | -7% | -6% | 8 | -1%
Cc1cc(=O)n(Cc2ccc(F)cc2Cl)c2c1c(C)nn2-c1ccccc1 | 3 | . | 3% | -2% | . | -4%
O=C(Nc1ccc(Cl)cc1)Nc1cc([N+](=O)[O-])ccc1F | 10 | 0 | -26% | -3% | 13 | -1%
O=C(CC(O)c1ccncc1)c1ccccc1O (configuration not stated) | 10 | 1 | ? | ? | -63* | .
O=C(CN1CCN(C(=O)CCC(=O)N2CCC(c3ccccc3)=N2)CC1)Nc1cccc(F)c1 | 2 | -15 | 16µM* | 16µM* | ? | -11%
COC(=O)c1ccccc1NC(=S)N(Cc1ccc2c(c1)OCO2)Cc1cc2cc(OC)ccc2[nH]c1=O | -12 | 5 | 16µM* | 9.2µM* | 0 | ?
CCCCN(c1ccccc1)c1ncnc2c1cnn2-c1cccc(C)c1 | 4 | . | -12% | -22% | . | -6%
CCc1ccc(NS(=O)(=O)c2ccc3[nH]c(=O)[nH]c3c2)cc1 | 13 | 16 | -8% | 5% | 10 | .
COc1ccc(NC(=O)c2cc3c(C)nn(-c4ccccc4)c3s2)c(OC)c1 | 0 | . | ? | ? | . | 1%
CN1[C@@H]2CC[C@H]1CC(NC(=O)n1c(=O)[nH]c3ccccc31)C2 (some centres not stated) | -11 | . | -4% | 1% | . | .
Cc1nn(C)c2c1c(-c1ccccc1)cc(=O)n2Cc1ccccc1F | -6 | . | -25% | ? | . | 28µM*
CC(CN)(NS(=O)(=O)c1ccccc1)c1ccccc1 (configuration not stated) | -9 | -15 | -1% | ? | 5 | -1%
CNC(=S)N1CCC(NC(=O)C(Cc2ccccc2)NC(C)=O)CC1 (configuration not stated) | 4 | 8 | 7% | 0% | 6 | 0%
CCOc1ccc(Nc2nnc(Cc3ccc(OC)cc3)c(=O)[nH]2)cc1 | -1 | 9 | 0% | -5% | -4 | .

High-throughput results (PubChem BioAssay)
